The nature of assay [1]: NCI Yeast Anticancer Drug Screen. Data for the rad50 strain (AID 155).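 Further: 0% = growth of vehicle-only cultures of the same strain.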 The conditions noted are these: S. cerevisiae rad50 strain growth inhibition; at 50.0 µM; stronger effect = higher value. The method in brief: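 Genetically altered yeast (DNA repair pathway); compound treatment; growth inhibition vs vehicle ctrl.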
Assay [2] in a line: NCI Yeast Anticancer Drug Screen. Data for the mec2-1 strain (AID 157). The conditions noted are these: S. cerevisiae mec2-1 strain, at 50.0 µM, stronger effect = higher value. The method in brief:
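Mutant yeast (mec2-1) grown with compound; growth inhibition relative to vehicle control reported.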

Assay [3] in a line: NCI Yeast Anticancer Drug Screen. Data for the sgs1 mgt1 strain (AID 161).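 Further: 0% = growth of cultures given vehicle only.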 The settings on record: S. cerevisiae sgs1 mgt1 strain, at 50.0 µM, stronger effect = higher value. The method in brief:
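Percent growth inhibition was derived by comparing compound-exposed mutant yeast with vehicle-exposed cultures. The strain carries alterations in DNA damage repair.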

The nature of assay [4]: NCI Yeast Anticancer Drug Screen. Data for the cln2 rad14 strain (AID 165).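 Further: 0% = growth equal to vehicle treated cultures.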 The conditions noted are these: S. cerevisiae cln2 rad14 strain, at 50.0 µM, stronger effect = higher value. The method in brief:
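Readout is yeast growth inhibition versus vehicle-treated controls, using a strain with cln2 and rad14 alterations exposed to compound.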

Assay [5] can be described thus: NCI Yeast Anticancer Drug Screen. Data for the bub3 strain (AID 167). The settings on record: S. cerevisiae bub3 mutant strain, at 50.0 µM, stronger effect = higher value. The method in brief:
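Yeast carrying a defined mutation is treated with each compound, and growth is compared with that of vehicle-exposed cells to give inhibition.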

Assay [6] can be described thus: NCI Yeast Anticancer Drug Screen. Data for the mlh1 rad18 strain (AID 175). The conditions noted are these: S. cerevisiae mlh1 rad18 strain growth inhibition; at 50.0 µM; stronger effect = higher value. The method in brief: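 Genetically defined yeast (DNA repair-deficient) exposed to compounds; growth inhibition determined relative to vehicle.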

This is part of a sample that, as a whole, favours compounds with a hit. Of some 79,000 tested, about 15% had one in any assay. A number with no mark means an inactive call. Calls of active or inactive are those of the source. No stated cut-off is given here; in the data, active means growth inhibition above about 70%; inactive means the rest.

For the compound `Cc1sc2nc3n(c(=O)c2c1C)N=CN(c1ccc(F)cc1)C3`, the growth inhibition in assay [1] was 0.85%; in assay [2], -0.45%; in assay [3] it was 8.85%; in assay [4], -17.1%; in assay [5] it was -7.5%; in assay [6], -32.6%.

`COc1ccc(NC(=O)C/C(C)=C2/C(=O)NN(c3ccccc3)C2=O)cc1`: the growth inhibition in assay [1] is 33.5%; in assay [2], 15.2%; in assay [3] it was 39.9%; in assay [4], 4.5%; in assay [5], 19.1%; in assay [6], 41.1%.

For the compound `COc1ccccc1CNCCCCCCNCCSSCCNCCCCCCNCc1ccccc1OC`, the growth inhibition is 6.55% in assay [1]; 5.1% in assay [2]; 7.4% in assay [3]; -36.7% in assay [4]; -2.35% in assay [5]; 32.5% in assay [6].

`O=C1C=Cc2ccccc2/C1=C/c1nc(-c2ccc(Cl)cc2)oc1O`: the growth inhibition in assay [1] is -3.2%; in assay [2], 7.05%; in assay [3] it was -8.75%; in assay [4], -1.2%; in assay [5], 6.9%; in assay [6], -13.3%.

For the compound `CCCC(=O)OCC1OC(n2ccc(N)nc2=O)C(OC(=O)CCC)C1OC(=O)CCC` (configuration not stated), the growth inhibition was 18.6% in assay [1]; -22.4% in assay [2]; 36.3% in assay [3]; 17.8% in assay [4]; 10.6% in assay [5]; 8.2% in assay [6].

On to `CCC(C)CNCCO` (configuration not stated), for which the growth inhibition in assay [1] is 24.6%; in assay [2], -7.1%; in assay [3] it was 5.7%; in assay [4], 0.35%; in assay [5], -6.25%; in assay [6], 11.3%.

Turning to `Nc1nc(N)c2nc(-c3ccc(N(CCO)CCO)cc3)c(N)nc2n1`, the growth inhibition in assay [1] is -13.1%; in assay [2] it was -14.8%; in assay [3], -11.9%; in assay [4], -34.9%; in assay [5] it was 3.15%; in assay [6], -15.9%.

For `Cc1ccc(N=C(N)N)cc1`, the growth inhibition in assay [1] was -1.25%; in assay [2] it was 0.3%; in assay [3] it was 1.05%; in assay [4], 12.3%; in assay [5], 0.7%; in assay [6] it was -1.8%.

With `Clc1ccc(-c2ccncc2)cc1`, the growth inhibition in assay [1] is 17.1%; in assay [2] it was -9.15%; in assay [3], 7.2%; in assay [4] it was -69.7%; in assay [5], 13.1%; in assay [6], 5.7%.

Take `CCSC(SCC)C(Nc1ccc([N+](=O)[O-])cc1[N+](=O)[O-])C(OC(C)=O)C(OC(C)=O)C(COC(C)=O)OC(C)=O` (configuration not stated): the growth inhibition in assay [1] is 30.9%; in assay [2], 9.65%; in assay [3], 10.2%; in assay [4], 14.8%; in assay [5], -2.9%; in assay [6], 12.8%.

On to `O=[N+]([O-])c1ccc(C(O)C(c2ccccc2)S(=O)(=O)N2CCCCC2)cc1` (configuration not stated), for which the growth inhibition in assay [1] was 40.6%; in assay [2], -2.75%; in assay [3] it was 17.1%; in assay [4], -31.9%; in assay [5], -0.5%; in assay [6] it was 24.9%.

With `CC(C)(O)c1cc(=O)n(-c2ccccc2)[nH]1`, the growth inhibition is -6% in assay [1]; -6.3% in assay [2]; 6.55% in assay [3]; -64.8% in assay [4]; -18% in assay [5]; -5.1% in assay [6].

In the case of `NC(=S)Nc1ccccc1Cl`, the growth inhibition in assay [1] is -14.3%; in assay [2], -6.2%; in assay [3], 15.6%; in assay [4], -18.1%; in assay [5], -10.8%; in assay [6] it was 10.6%.

Take `Cc1ccc(N(C)C)cc1`: the growth inhibition in assay [1] is -25.3%; in assay [2] it was -15.1%; in assay [3] it was 10.8%; in assay [4], -18.4%; in assay [5] it was -0.45%; in assay [6] it was 6.4%.

Regarding `NNC(=O)Sc1ccccc1`, the growth inhibition in assay [1] is -14.8%; in assay [2], 9.65%; in assay [3] it was -12.8%; in assay [4], -31.9%; in assay [5], -12.3%; in assay [6], -0.45%.

As for `NCCn1ccnc1`, the growth inhibition in assay [1] was 13.3%; in assay [2] it was 1.7%; in assay [3], -1.75%; in assay [4] it was -19.8%; in assay [5], -3.15%; in assay [6] it was 1.4%.

Turning to `O=C(NCCCCNCCCNC(=O)c1ccc([N+](=O)[O-])cc1)c1ccc([N+](=O)[O-])cc1`, the growth inhibition in assay [1] is -5.5%; in assay [2], 4.1%; in assay [3], -11.1%; in assay [4], -26.3%; in assay [5] it was 4.4%; in assay [6], -11.4%.

In the case of `CC(C(=O)O)c1ccc(-n2nnc3c(=O)[nH][nH]c(=O)c32)cc1` (configuration not stated), the growth inhibition in assay [1] is -16.2%; in assay [2] it was -8.4%; in assay [3], -12.6%; in assay [4] it was -17.3%; in assay [5] it was 2.8%; in assay [6], -5.7%.

For `COCC(C)OC(=O)c1ccccc1` (configuration not stated), the growth inhibition in assay [1] is 23.8%; in assay [2], -0.8%; in assay [3] it was -9.9%; in assay [4], -23.4%; in assay [5], -14.9%; in assay [6], 31.9%.

Regarding `Cc1cc(=O)oc2c(CNC(C(=O)O)C(C)C)c(O)ccc12` (configuration not stated), the growth inhibition in assay [1] was 5.05%; in assay [2] it was -15.9%; in assay [3] it was -19.7%; in assay [4], 7.5%; in assay [5], -16.8%; in assay [6] it was -6.4%.

For the compound `CCCC(=O)OC1C=C2N3C(=O)C4CC56C(=CC(OC(C)=O)C7OC75)N4C(=O)C3CC26C2OC12` (configuration not stated), the growth inhibition was 83.3% (active) in assay [1]; 84.2% (active) in assay [2]; 89.7% (active) in assay [3]; 78.8% (active) in assay [4]; 76.3% (active) in assay [5]; 85.2% (active) in assay [6].

As to `C=CCn1c(=O)c(C(=O)Nc2nc(C34CC5CC(CC(C5)C3)C4)cs2)c(O)c2ccccc21`, the growth inhibition in assay [1] was -22.7%; in assay [2], -4.6%; in assay [3], -14.1%; in assay [4], 4.4%; in assay [5], 4.5%; in assay [6], -19.1%.

In the case of `CNCCCN1CCCCC1`, the growth inhibition in assay [1] was 31.8%; in assay [2], 16%; in assay [3], 22.4%; in assay [4], 6.3%; in assay [5], -4.4%; in assay [6], 13.6%.

As for `CC1(C#N)N(C(=O)c2ccccc2)c2ccccc2N1C(=O)c1ccccc1`, the growth inhibition is 18.6% in assay [1]; 50.2% in assay [2]; 46.2% in assay [3]; 27.2% in assay [4]; 36% in assay [5]; 24.9% in assay [6].

Consider `CCN(C(=O)c1ccc([N+](=O)[O-])cc1)C(c1ccccc1)P(=O)(c1ccccc1)c1ccccc1` (configuration not stated), for which the growth inhibition in assay [1] is -12.4%; in assay [2], -4.5%; in assay [3], -15.1%; in assay [4], -37%; in assay [5] it was 2.7%; in assay [6] it was 1.45%.

On to `Cn1c2c(c(=O)n(C)c1=O)CCC(=O)N2`, for which the growth inhibition is 4.95% in assay [1]; 0.7% in assay [2]; -6.5% in assay [3]; -32.6% in assay [4]; -2.4% in assay [5]; -9.4% in assay [6].

Turning to `C=C(C)[C@@H]1CC[C@@H](C)C[C@H]1O`, the growth inhibition is 9% in assay [1]; -11.8% in assay [2]; -1.55% in assay [3]; 13.8% in assay [4]; 9.95% in assay [5]; -1.65% in assay [6].

On to `CC(=O)Nc1c(C)ccc(C)c1C(=O)O`, for which the growth inhibition in assay [1] was 3.65%; in assay [2] it was -0.7%; in assay [3], 8.25%; in assay [4] it was 1.15%; in assay [5], 13.8%; in assay [6] it was 11.8%.

Regarding `N#CCCC(=O)c1ccccc1`, the growth inhibition in assay [1] is -1.5%; in assay [2], -19.1%; in assay [3] it was -1.15%; in assay [4] it was -2.65%; in assay [5], 5.15%; in assay [6], 16.9%.

As for `O=[N+]([O-])c1ccc(COP(=O)(OCc2ccc([N+](=O)[O-])cc2)OCc2ccc([N+](=O)[O-])cc2)cc1`, the growth inhibition was -8% in assay [1]; -2.35% in assay [2]; 2.9% in assay [3]; -46.5% in assay [4]; 25.3% in assay [5]; 4.75% in assay [6].

On to `CC1C(c2ccccc2O)c2cc3c(cc2OC1N1CCOCC1)OCO3` (configuration not stated), for which the growth inhibition was -24.9% in assay [1]; -13.6% in assay [2]; 7.45% in assay [3]; -5.75% in assay [4]; -18.2% in assay [5]; -29.1% in assay [6].

Turning to `COC(=O)[C@@]12CN(C)[C@@H](C(C)(C)C)N1C(=O)OC2c1ccccc1` (some centres not stated), the growth inhibition in assay [1] is 24.4%; in assay [2] it was -25.4%; in assay [3], -23.1%; in assay [4], -1.8%; in assay [5] it was 36.6%; in assay [6], -8.35%.

In the case of `CCN(CC)C1(C(F)C(F)(F)F)OCC2(CO1)COC(C(F)C(F)(F)F)(N(CC)CC)OC2` (configuration not stated), the growth inhibition was -10.1% in assay [1]; -13.4% in assay [2]; -0.4% in assay [3]; 2.3% in assay [4]; 0.8% in assay [5]; 6.6% in assay [6].

As to `CCC(=O)c1cc(-c2cc(C(=O)CC)[nH]n2)n[nH]1`, the growth inhibition in assay [1] was -27.5%; in assay [2], 3.95%; in assay [3], -5.7%; in assay [4] it was -18.4%; in assay [5] it was 2.15%; in assay [6], 3.85%.

As to `N#CC(NCc1cccc(CNC(C#N)c2ccccc2)c1)c1ccccc1` (configuration not stated), the growth inhibition in assay [1] was -4.8%; in assay [2] it was 8.4%; in assay [3], -28.1%; in assay [4] it was -16.4%; in assay [5], -28.7%; in assay [6] it was -19.8%.

As for `NC(=O)Nc1ccc([N+](=O)[O-])cc1`, the growth inhibition was 4.65% in assay [1]; -2.9% in assay [2]; -2.6% in assay [3]; -51.6% in assay [4]; -11.9% in assay [5]; 2.05% in assay [6].

As to `COC(=O)C1(C)CCCC2(C)C3=CC(O)C4(C(C)C)OC4C3(O)CCC12` (configuration not stated), the growth inhibition in assay [1] is -9.4%; in assay [2], -41.6%; in assay [3], -8.15%; in assay [4], 5.65%; in assay [5], -21.9%; in assay [6] it was -8.2%.
